Test systems include HCT-15 colon; HT29 colon; SNB-75 CNS; SNB-19 CNS; U251 CNS; PC-3 prostate; SK-MEL-5 melanoma; UACC-62 melanoma; LOX IMVI melanoma; SK-MEL-28 melanoma; SK-MEL-2 melanoma; EKVX NSCLC; SN12C renal; UO-31 renal; TK-10 renal; ACHN renal; CAKI-1 renal; A498 renal; CCRF-CEM leukemia; MOLT-4 leukemia.
Test in all cases: NCI-60 one-dose screen, 48 h (100 = growth as untreated, 0 = no growth, -100 = all killed)
Details in all cases: 10 µM

Each structure is given as a SMILES string. Compounds without any hit were thinned out: in the full panel of roughly 83,000, 20% have a hit.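 Single-dose data. Exposure time 48 hours. Values below 10 considered active.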 Values without a mark were called inactive. Active and inactive are the calls of the source.

On to `CNC(=O)c1cccc(N2CCc3c2ccc(NC(=O)Nc2ccc(N4CCN(C)CC4)c(C(F)(F)F)c2)c3F)c1`, for which the growth in the experiment with HCT-15 colon was -89.8% (active); in the experiment on HT29 colon, -88.3% (active); in the experiment on SNB-75 CNS, 7.71% (active); with SNB-19 CNS it was -84.7% (active); in the experiment with U251 CNS, -92.1% (active); with PC-3 prostate, -51.8% (active). Further, the growth with SK-MEL-5 melanoma is -100% (active); in the experiment with UACC-62 melanoma, 88.9%; in the experiment with LOX IMVI melanoma, -100% (active); in the experiment on SK-MEL-28 melanoma, -93.5% (active); in the experiment on SK-MEL-2 melanoma, -53.2% (active); in the experiment on EKVX NSCLC it was -87% (active). Besides, the growth is -91.5% (active) in the experiment on SN12C renal; -100% (active) in the experiment on UO-31 renal; -94.7% (active) in the experiment on TK-10 renal; -100% (active) in the experiment with ACHN renal; -81.5% (active) with CAKI-1 renal; 39.3% in the experiment with A498 renal. Also, the growth with CCRF-CEM leukemia is -42.1% (active).
As for `O=C(NO)c1ccc(CNC(=O)[C@H]2Cc3c([nH]c4ccccc34)[C@H](c3ccccc3)N2)cc1`, the growth with HCT-15 colon was 72.4%; with HT29 colon, 20.2%; in the experiment with SNB-75 CNS, 52.3%; in the experiment with SNB-19 CNS it was 39.4%; in the experiment with U251 CNS it was 13.4%; in the experiment with PC-3 prostate, 33.3%. Moreover, the growth was 8.18% (active) in the experiment with SK-MEL-5 melanoma; -24.5% (active) with UACC-62 melanoma; 19.6% in the experiment on LOX IMVI melanoma; 6.06% (active) in the experiment with SK-MEL-28 melanoma; 9.61% (active) in the experiment on SK-MEL-2 melanoma; 44.8% in the experiment with EKVX NSCLC. Further, the growth in the experiment on SN12C renal is 46.7%; in the experiment on UO-31 renal, 46.3%; with TK-10 renal it was 30.9%; in the experiment with ACHN renal, 70.8%; in the experiment with CAKI-1 renal, 78.3%; in the experiment on A498 renal it was 23.2%. In addition, the growth in the experiment with CCRF-CEM leukemia was 22.2%; with MOLT-4 leukemia, 12.7%.
On to `COc1ccc(NC(=O)Cn2c(/C=C/c3ccc(N(C)C)cc3)nc3ccccc3c2=O)cc1`, for which the growth is 57% with HCT-15 colon; 44.7% in the experiment on HT29 colon; 84.1% in the experiment on SNB-75 CNS; 70.7% in the experiment with SNB-19 CNS; 23% with U251 CNS; 64.5% with PC-3 prostate. Besides, the growth is 30.7% in the experiment on SK-MEL-5 melanoma; 40.9% in the experiment with UACC-62 melanoma; 13.8% in the experiment on LOX IMVI melanoma; 45.6% in the experiment on SK-MEL-28 melanoma; 76.4% in the experiment with SK-MEL-2 melanoma; 71.2% in the experiment with EKVX NSCLC. In addition, the growth is 24% in the experiment with SN12C renal; 2.65% (active) in the experiment with UO-31 renal; 62.8% in the experiment with TK-10 renal; -2.17% (active) in the experiment on ACHN renal; 18.9% in the experiment with CAKI-1 renal; 56.5% in the experiment with A498 renal. For the same compound, the values for the growth with CCRF-CEM leukemia and in the experiment with MOLT-4 leukemia were 90.9% and 85.3%, respectively.
As to `CNCc1cccc2c1OCCCCCC[C@@](C)(O)CC1(CC1)S(=O)(=O)c1ccc(cc1)-c1cnc(N)c(n1)C(=O)N2`, the growth was -96.6% (active) in the experiment on HCT-15 colon; -87% (active) in the experiment on HT29 colon; -93.8% (active) with SNB-75 CNS; -97.4% (active) in the experiment on SNB-19 CNS; -83.8% (active) with U251 CNS; -59% (active) in the experiment with PC-3 prostate. The growth in the experiment on SK-MEL-5 melanoma is -100% (active); in the experiment on UACC-62 melanoma it was -90.8% (active); in the experiment on LOX IMVI melanoma it was -100% (active); in the experiment on SK-MEL-28 melanoma it was -93.6% (active); in the experiment with SK-MEL-2 melanoma, -98.7% (active); in the experiment with EKVX NSCLC, -97.4% (active). Moreover, the growth is -93.9% (active) in the experiment on SN12C renal; -96.8% (active) in the experiment on UO-31 renal; -92% (active) in the experiment with TK-10 renal; -100% (active) with ACHN renal; -94.6% (active) with CAKI-1 renal; -94.5% (active) in the experiment with A498 renal. Moreover, the growth in the experiment with CCRF-CEM leukemia was -6.39% (active); with MOLT-4 leukemia, -44.5% (active).
In the case of `CN(C)CCNC(=O)OCCCCOc1cc(O)c2c(=O)cc(-c3ccccc3)oc2c1`, the growth with HCT-15 colon is -51.8% (active); with HT29 colon, -54.4% (active); with SNB-75 CNS, 103%; in the experiment with SNB-19 CNS, -32.7% (active); in the experiment with U251 CNS it was -64.1% (active); in the experiment with PC-3 prostate, 10.3%. In addition, the growth with SK-MEL-5 melanoma is -100% (active); in the experiment on UACC-62 melanoma it was -88.4% (active); with LOX IMVI melanoma it was -100% (active); in the experiment with SK-MEL-28 melanoma, -91.5% (active); in the experiment on SK-MEL-2 melanoma it was -59.7% (active); with EKVX NSCLC it was 11.7%. In addition, the growth in the experiment with SN12C renal was -9.43% (active); in the experiment with UO-31 renal, -91.2% (active); with TK-10 renal, 0.634% (active); with ACHN renal it was -97.5% (active); with CAKI-1 renal, -39.1% (active); with A498 renal, -76.4% (active). In addition, the values for the growth with CCRF-CEM leukemia and with MOLT-4 leukemia were -5.67% (active) and -42.1% (active), respectively.
Consider `O=C(CNc1nc(-c2ccccc2)cs1)Nc1ccc(Cl)cc1`, for which the growth is -85.4% (active) with HCT-15 colon; -51% (active) in the experiment with HT29 colon; -44.9% (active) in the experiment with SNB-75 CNS; -100% (active) in the experiment with SNB-19 CNS; -87.3% (active) in the experiment with U251 CNS; -40% (active) in the experiment on PC-3 prostate. The growth in the experiment with SK-MEL-5 melanoma is -96.9% (active); in the experiment with UACC-62 melanoma, -92.4% (active); in the experiment with LOX IMVI melanoma it was -90.5% (active); in the experiment on SK-MEL-28 melanoma, -96.2% (active); with SK-MEL-2 melanoma it was -84.1% (active); in the experiment with EKVX NSCLC, -95.3% (active). For the same compound, the growth was -97.2% (active) in the experiment on SN12C renal; -99.8% (active) in the experiment with UO-31 renal; -93.9% (active) in the experiment on TK-10 renal; -100% (active) in the experiment on ACHN renal; -82.4% (active) in the experiment with CAKI-1 renal; -93.4% (active) in the experiment on A498 renal. Moreover, the growth with CCRF-CEM leukemia was 12.3%; in the experiment with MOLT-4 leukemia, -26.5% (active).
Take `Cc1ccc(-c2nc3ccc(C(=O)N=Nc4c(O)[nH]c5ccc(Cl)cc45)cc3[nH]2)cc1`: the growth in the experiment on HCT-15 colon is 67.7%; with HT29 colon, 13.2%; in the experiment with SNB-75 CNS, -49.3% (active); in the experiment with SNB-19 CNS it was -24% (active); in the experiment on U251 CNS it was -100% (active); in the experiment with PC-3 prostate, -51.9% (active). For the same compound, the growth is 22.1% in the experiment with SK-MEL-5 melanoma; 22.6% in the experiment on UACC-62 melanoma; -100% (active) with LOX IMVI melanoma; -1.61% (active) in the experiment on SK-MEL-28 melanoma; 57.3% with SK-MEL-2 melanoma; 37.9% with EKVX NSCLC. Moreover, the growth is 23% in the experiment with SN12C renal; 72.4% with UO-31 renal; 65.6% in the experiment on TK-10 renal; 55.1% with ACHN renal; 58% in the experiment with CAKI-1 renal; 119% with A498 renal. Further, the growth in the experiment with CCRF-CEM leukemia was -31.7% (active).
